Bioassay records from PubChem BioAssay.
STK33 kin inh – blocks human STK33 kinase activity; Q9BYT3; ADP-Glo luminescence, MBP substrate; inhibition, % at 12.5 µM; hit rate 0.44% among 27,000; AID 2322; in the data active means inhibition above about 20%; inconclusive means no clear call, values can overlap the other calls
p53 PUMA act – re-activators of the mutant p53 pathway. SW480 PUMA-promoter luciferase, p53 mutant reactivation. activation, % at 9.98 µM. hit rate 1.5% among 28,000. AID 624151; in the data active means activation above about 52%; inconclusive means no clear call, values can overlap the other calls
ID4 SMM – binds human ID4 protein on microarray. small molecule microarray, Flag-ID4 binding, fluorescence F/B. calls only. AID 624137. hit rate 1.2% among 31,000; call rule not given here;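 further: a binder raises fluorescence above local background on the spot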
Target sequence (P47928 whole entry, looked up): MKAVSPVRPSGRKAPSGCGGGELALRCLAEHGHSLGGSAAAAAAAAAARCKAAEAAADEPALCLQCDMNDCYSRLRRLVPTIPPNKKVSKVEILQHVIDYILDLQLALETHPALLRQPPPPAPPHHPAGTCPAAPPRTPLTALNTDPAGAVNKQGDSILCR
NOMO-1 viab – STK33 inhibitor candidate reducing NOMO-1 cell viability. NOMO-1 AML viability, CellTiter-Glo luminescence, 72 h. inhibition, % (no concentration beside the values). hit rate 7.5% among 37,000; in the data active means inhibition above about 80%; inconclusive means no clear call, values can overlap the other calls
* = called active by the depositor; i = inactive; ? = inconclusive; . = no result shown; + = active, no number. Many of the other results were omitted from the sample, so hits are more common in it than they were.

SMILES | STK33 kin inh | p53 PUMA act | ID4 SMM | NOMO-1 viab
C[C@H](CO)N1C[C@H](C)[C@H](CN(C)Cc2ccc(C(=O)Nc3ccccc3N)cc2)Oc2ccc(NC(=O)NC3CCCCC3)cc2C1=O | . | . | . | 97.8*
COc1ccc(OC)c(C2Nc3nc4ccccc4n3C(C)=C2C(=O)Nc2ccc(C)cc2C)c1 (stereo unspecified) | -0.6 | -37.9 | i | 85.4*
Cc1noc(C)c1NC(=O)Nc1ccc2c(c1)CC(=O)N([C@@H](C)CO)C[C@H](C)[C@H](CN(C)S(C)(=O)=O)O2 | -0.4 | . | . | -3.1
Cc1ccc(NC(=O)COc2ccc(Br)cc2C)c([N+](=O)[O-])c1 | 3.9 | 45.3 | i | -19.9
CC(=O)N(C)C[C@@H]1Oc2cc(-c3ccccc3C)ccc2S(=O)(=O)N([C@H](C)CO)C[C@@H]1C | . | -12.1 | + | .
C[C@@H]1CN([C@H](C)CO)C(=O)c2cccc(NC(=O)Nc3ccc(C(F)(F)F)cc3)c2O[C@@H]1CN(C)Cc1ccc(C(=O)O)cc1 | . | -5.1 | i | 0.6
CC(C)(C)C1CCc2c(sc(NC(=O)COc3ccccc3Cl)c2C(N)=O)C1 (stereo unspecified) | -0.5 | -2.3 | i | 104.3*
COc1cc(OC)c(C(=O)c2ccc(O)cc2)c(OC)c1 | -2.4 | 10.4 | i | -17.7
C[C@@H]1CN([C@@H](C)CO)C(=O)c2cc(NS(=O)(=O)c3ccc(F)cc3)ccc2O[C@H]1CN(C)S(C)(=O)=O | . | . | . | 8.2
C[C@H](CO)N1C[C@H](C)[C@H](CN(C)S(=O)(=O)c2ccc(F)cc2)Oc2ccc(NC(=O)Nc3ccc(F)cc3)cc2CC1=O | -0.3 | . | . | 125.8*
COc1ccc(C=Nc2ccc(Br)cc2)cc1 | . | . | . | 11.1
C[C@@H]1CN([C@H](C)CO)C(=O)Cc2cc(NC(=O)Nc3cccc4ccccc34)ccc2O[C@@H]1CN(C)Cc1ccc2c(c1)OCO2 | 1.1 | . | . | 115.8*
C=C1C(=O)O[C@H]2C1CC[C@@](C)(O)[C@@H]1C[C@H](O)C(=C)[C@@H]12 (stereo partly specified) | -7.2 | . | i | .
C[C@H]1CN([C@@H](C)CO)C(=O)c2cccc(NC(=O)CCCCCC(=O)Nc3ccccc3N)c2O[C@@H]1CN(C)Cc1ccc2c(c1)OCO2 | . | . | . | 121.4*
C[C@H]1CN([C@@H](C)CO)C(=O)Cc2cc(NC(=O)Nc3cccc4ccccc34)ccc2O[C@@H]1CN(C)Cc1ccc(C(F)(F)F)cc1 | 5.0 | . | . | 124.9*
CC(C)(C)c1ccc(OCC(=O)Nc2ccccc2C(N)=O)c(Br)c1 | -0.9 | 85.2* | i | 23.0
CCc1ccc(NS(=O)(=O)c2ccc(OC)cc2)cc1 | . | . | . | 112.7*
Cc1cc(C(=O)NCc2ccco2)no1 | 1.5 | -7.1 | i | 22.4
COC(=O)c1ccc(COc2ccc3c(C)cc(=O)oc3c2)o1 | -5.0 | 62.9* | i | 48.2
C[C@H](CO)N1C[C@H](C)[C@H](CN(C)S(=O)(=O)c2ccc(F)cc2)Oc2ccc(NC(=O)Nc3ccc(C(F)(F)F)cc3)cc2CC1=O | 1.2 | . | . | 119.4*
C[C@@H]1CN([C@H](C)CO)C(=O)Cc2cc(NC(=O)Nc3ccc4c(c3)OCO4)ccc2O[C@H]1CN(C)Cc1ccc(-c2ccccc2)cc1 | 4.3 | . | . | 98.2*
O=C(COc1ccc(Br)cc1)Nc1ccc(Cl)c(-c2nc3ncccc3o2)c1 | 6.0 | 36.3 | i | -31.6
Cc1cc(Br)cnc1N=CN(C)C | -0.5 | . | . | 0.4
COc1ccc2c(C)nc(Nc3nc(C)cc(=O)[nH]3)nc2c1 | 2.4 | 72.7* | i | 116.9*
C[C@@H]1CN([C@@H](C)CO)S(=O)(=O)c2ccc(-c3cccc(C(=O)N(C)C)c3)cc2O[C@H]1CN(C)C(=O)Nc1ccc(F)cc1 | . | 5.2 | . | .
SMILES | STK33 kin inh | p53 PUMA act | ID4 SMM | NOMO-1 viab
FC(F)(F)c1cc(-c2ccc3ccccc3c2)no1 | . | . | . | 88.1*
C[C@H]1CN([C@@H](C)CO)C(=O)c2cc(NC(=O)Nc3ccc(C(F)(F)F)cc3)ccc2O[C@H]1CN(C)Cc1ccc(C(F)(F)F)cc1 | . | -26.6 | . | 115.2*
O=C(COc1ccc(Cl)cc1)Nc1cccnc1 | 4.6 | 29.0 | i | -22.1
Cc1cc(Cl)cc(Br)c1OCCCSc1ncccn1 | -1.0 | 131.9* | i | 21.4
C[C@@H]1CN([C@@H](C)CO)C(=O)CCCn2nncc2CO[C@H]1CN(C)CC1CCCCC1 | 1.5 | . | + | .
O=C(Nc1c(Cl)cc(Cl)cc1C(=O)NCCN1CCOCC1)c1cccc([N+](=O)[O-])c1 | -0.7 | -10.6 | i | -23.9
Cc1cc(C)n(CC(O)Cn2ccc3ccccc32)n1 (stereo unspecified) | -2.3 | -11.5 | + | -15.1
CN(C)C(=O)[C@]1(CCS(=O)(=O)c2ccccc2)N=C(c2ccc(OCCCO)cc2)O[C@@H]1c1ccccc1 | -2.6 | . | + | .
NC(=S)c1ccc(N2CCC(C(F)(F)F)CC2)nc1 | -3.5 | . | . | 20.3
O=C(/C=C/c1ccc(O)cc1)CC(=O)/C=C/c1ccc(O)cc1 | 120.0* | 5.8 | . | 107.9*
C[C@H]1CN([C@@H](C)CO)C(=O)c2cc(NC(=O)Nc3ccc(C(F)(F)F)cc3)ccc2O[C@@H]1CN(C)C(=O)Nc1ccc(C(F)(F)F)cc1 | . | . | . | 122.1*
O=C(Oc1c(CN2CCOCC2)cc(Cl)c2cccnc12)c1ccc([N+](=O)[O-])cc1 | 3.0 | -40.1 | i | 138.9*
O=C(COc1ccc(Br)cc1)Nc1cccc(-c2nnc(-c3ccccc3)o2)c1 | -2.3 | 109.3* | i | 24.1
C[C@H]1CN([C@@H](C)CO)C(=O)Cc2cc(NS(=O)(=O)c3ccc(F)cc3)ccc2O[C@H]1CN(C)Cc1ccc(C(=O)Nc2ccccc2N)cc1 | . | . | . | 140.0*
COC(=O)c1ccccc1NC(=O)CNC(=O)c1ccccc1 | -3.1 | -9.3 | i | 29.0
Cc1ccc(CN2C(=O)C(O)(CC(=O)c3cccc(N)c3)c3cc(Cl)ccc32)cc1 (stereo unspecified) | 2.8 | -11.8 | i | 133.0*
C=C1CC[C@@H]2[C@](C)(CO)[C@H](O)CC[C@@]2(C)[C@@H]1C/C=C1/C(=O)OC[C@H]1O | -0.9 | -0.2 | i | 107.8*
COc1ccc(CN(C)C[C@H]2Oc3c(NC(=O)Nc4ccc(F)cc4)cccc3C(=O)N([C@@H](C)CO)C[C@H]2C)cc1 | . | . | . | 29.4
CNC[C@@H]1OCCCC[C@@H](C)Oc2ccc(NC(=O)Nc3ccc4c(c3)OCO4)cc2C(=O)N([C@H](C)CO)C[C@@H]1C | 0.1 | . | . | -1.9
O=C(NCc1ccccn1)c1cc(-c2ccccc2)on1 | -0.6 | 92.6* | i | 18.1
C[C@@H]1CN([C@H](C)CO)C(=O)c2cc(NC(=O)NC3CCCCC3)ccc2O[C@@H]1CN(C)C(=O)Nc1ccc2c(c1)OCO2 | . | 4.7 | i | -2.9
C[C@H](CO)N1C[C@H](C)[C@H](CN(C)Cc2ccc(Cl)c(Cl)c2)Oc2ccc(NC(=O)Nc3ccc4c(c3)OCO4)cc2C1=O | -0.5 | . | . | 88.3*
CCOC(=O)c1nnn2c3ccccc3c(=O)n(Cc3ccc(Cl)cc3)c12 | . | . | . | 12.9
COc1ccc(S(=O)(=O)Nc2cccc3c2O[C@@H](CN(C)Cc2ccc(C(=O)Nc4ccccc4N)cc2)[C@H](C)CN([C@H](C)CO)C3=O)cc1 | . | . | . | 71.9
C[C@H](CO)N1C[C@H](C)[C@@H](CN(C)Cc2ccc(Oc3ccccc3)cc2)Oc2c(NS(=O)(=O)c3cccs3)cccc2C1=O | . | -0.6 | i | 29.9
CCC(=O)Nc1nonc1-c1nc2ccccc2n1Cc1cc(OC)ccc1C | 5.5 | -27.2 | i | 129.6*
